Hit rate of the full screen: of about 65,000 compounds, about 45 (0.07%) were called active. The entries come from a sample that favours actives as a whole. Values without a mark were called inactive.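 The calls were made as follows: active = inhibition above the mean of compound-free control plate wells plus 3 SD (cut at about 14% in these data); inactive = the rest.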
molecular target: Collagenase 3 (Homo sapiens) (UniProt P45452); assay: human MMP13 inhibitors, primary screen, biochemical, FRET peptide cleavage (AID 570); settings: MMP-13 fTHP FRET cleavage, Mca fluorescence; at 4 µM; stronger effect = higher value;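 also: 0% = DMSO wells and 100% = wells with reference MMP-13 inhibitor after basal subtraction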

| SMILES | inhibition |
| --- | --- |
| CCn1c(SCC(=O)c2ccc(Cl)s2)nnc1-c1cccs1 | -2.1% |
| Cc1ccc(C(=O)CSc2nnc(Cn3nnc4ccccc43)n2C)cc1 | 7.7% |
| Cc1ccc(S(=O)(=O)NCC(=O)OCC(=O)N2CCc3ccccc32)cc1 | -2.9% |
| COC(=O)c1c(-c2ccc(C)cc2)csc1N | -8.5% |
| O=c1ccn(Cc2ccccc2Cl)cc1 | 0.5% |
| CCCCCCC(=O)N(O)C1CC(=O)N(c2ccccc2)C1=O (configuration not stated) | 1% |
| CCC/C(O)=C1\C(=O)CC(C)(C)CC1=Nc1ccccc1OC | -1.2% |
| N#CC(C(=O)c1ccc(S(=O)(=O)N2CCCCCC2)cc1)c1nc2ccccc2[nH]1 (configuration not stated) | -11.8% |
| O=C(CCC(=O)OCC(F)(F)C(F)F)NCc1ccccc1 | 1.8% |
| OC(COc1cccc2ccccc12)CN1CCN(c2ccccn2)CC1 (configuration not stated) | 0.9% |
| COc1ccc(-n2nnc3c(=O)n(CC(=O)OCc4ccccc4)cnc32)cc1 | 1.8% |
| O=C(CCCN1C(=O)CCC1=O)Nc1ccc(Cl)c(C(F)(F)F)c1 | 1.9% |
| Cc1ccc(C(C)C)c(OCc2nnc(SCC(=O)Nc3nccs3)n2C)c1 | -0.8% |
| Cc1cc(Nc2cccc(C)c2C)n2ncnc2n1 | 6.6% |
| CN(Cc1ccccc1)Cc1ccccc1F | 0.3% |
| CC(C)C[C@H](NC(=O)[C@@H]1O[C@H]1C(=O)O)C(=O)NCCCCN=C(N)N | 0.7% |
| CCOC(=O)N1CCC(NC(=O)Cn2cc3c(n2)CCCCC3)CC1 | 3% |
| Nc1nonc1-c1noc(-c2ccc(Br)o2)n1 | -4.4% |
| CCOc1nc(-c2ccc(OC)cc2)ccc1-c1noc(-c2cc(OC)c(OC)c(OC)c2)n1 | -11.5% |
| COc1ccc(Cn2nnc3c(=O)[nH]c(C4CCN(C(=O)c5ccccc5Cl)CC4)nc32)cc1 | 7.2% |
| CCC(C)NC(=O)N[C@@H](CCSC)C(=O)O (some centres not stated) | 1.5% |
| CC(C)c1ccc(-c2nn[nH]n2)cc1 | 0.3% |
| CCN1CCN(Cc2c(O)ccc3c(=O)c(-c4ccc(OC)c(OC)c4)c(C(F)(F)F)oc23)CC1 | 4.7% |
| CCC(C)Sc1nnc(-c2c[nH]c3ccccc23)n1CCOC (configuration not stated) | 6.4% |
| Cc1noc(COc2ccccc2OCC(O)CNC(C)(C)C)n1 (configuration not stated) | -0.8% |
| Cc1[nH]c2ccccc2c1C(=O)CSCC(=O)O | -0.3% |

| SMILES | inhibition |
| --- | --- |
| Cc1nc(CNS(=O)(=O)c2cccnc2)cs1 | 2.4% |
| CCOC(=O)C1=C(C)NC(C)=C(C(=O)OCC)C1c1ccccn1 | -0.7% |
| CCc1c(C)nc(N2CCN(Cc3ccccc3)CC2)[nH]c1=O | -7.8% |
| Cn1c(/C(C#N)=C2/CCCCCN2)nc2ccccc21 | 12.4% |
| CCOC(=O)N1CCC(Nc2c(NCCCN3CCN(c4ccc(OC)cc4)CC3)c(=O)c2=O)CC1 | 2.1% |
| COc1ccc(CN2CN(C(C)C)CSC2=S)cc1 | 1% |
| COc1ccccc1N(C(=O)Cn1nnc2ccccc21)C(C(=O)NCc1ccco1)c1ccc(C)o1 (configuration not stated) | 7.4% |
| CCn1c(COc2ccccc2)nnc1SCC(=O)Nc1ccc2c(c1)OCCO2 | 0.5% |
| COCCCNC(=O)C1CC(=O)N(c2ccc(C)cc2)C1 (configuration not stated) | -1.3% |
| COc1ccc(CNC2CCCCC2)cc1 | 5.3% |
| COc1ccccc1N1CC(O)=C(c2nc3ccccc3s2)C1=N | -5.8% |
| CCN1CCN(Cc2nc3c(c(=O)n(C)c(=O)n3C)n2CC(=O)c2ccccc2)CC1 | -8.7% |
| O=C(CSc1nnc(-c2cccs2)n1-c1ccccc1)N1CCN(C(=O)c2ccco2)CC1 | 2.3% |
| Cc1noc(C)c1CSc1nc2cc(S(=O)(=O)N3CCOCC3)ccc2o1 | -0.9% |
| O=C(CN(CC1CCCO1)C(=O)CNS(=O)(=O)c1ccccc1)NCc1ccccc1 (configuration not stated) | -0.3% |
| COC(=O)c1ccc(Oc2nc(NC(C)C)nc(SC)n2)cc1 | 0.3% |
| COc1ccccc1OCCC(=O)OCC(=O)NC(=O)NC(C)(C)C | 3.7% |
| O=C1Nc2c(Br)cc(Br)cc2C1(O)N1CCOCC1 (configuration not stated) | -2.4% |
| Cc1cc(C)nc(N2C(=O)CC(Cc3ccccc3)C2=O)n1 (configuration not stated) | 2.4% |
| COc1cccc(-c2nnc(N(C)C(=O)c3ccno3)s2)c1 | -8.4% |
| Cc1cccc(-n2c(Cc3cc(=O)[nH]c(=O)[nH]3)nnc2SC(C)C)c1 | 2.4% |
| Cc1noc(C)c1S(=O)(=O)N1CCCC(C(=O)Nc2nccs2)C1 (configuration not stated) | 6.5% |
| COc1cccc(-n2cc3c(c2-c2ccccc2)c(=O)n(C)c(=O)n3C)c1 | -1.8% |
| CC1(C)Oc2ccc3ccc(=O)oc3c2/C(=C/NCCO)C1=O | 2.5% |
| CC12CN3CC(C)(CN(C1)C3c1ccc(Cl)cc1Cl)C2=O (configuration not stated) | 6.8% |
| O=C(NCCN1CCOCC1)[C@H](Cc1ccccc1)N1C(=O)c2ccccc2C1=O | 0.6% |

| SMILES | inhibition |
| --- | --- |
| CCCc1nc2c3cnn(-c4cccc(Cl)c4)c3ncn2n1 | -4.1% |
| CCOC(=O)CNC(=O)CSc1nnc(-c2cccc(OC)c2)n1CC | 3.6% |
| COc1ccc(O)c(C(=O)c2cnc3onc(C(C)C)c3c2)c1 | 8.5% |
| Cn1c(=O)c2c(nc(Br)n2CCSc2nc3ccccc3o2)n(C)c1=O | 0.1% |
| FC(F)(F)c1cc(-c2cccs2)nc(NCc2ccco2)n1 | -3.9% |
| N#CCSc1nc2ccccc2c(=O)n1-c1ccccc1 | -3.9% |
| C=CCC(NCCCO)c1cccc(OC)c1OC (configuration not stated) | -1.4% |
| CN(C)/C=C/c1c(C#N)c(=O)ncn1Cc1ccccc1 | 2.5% |
| CCOc1ccc(C(=O)Nc2ccncc2)cc1 | 3.1% |
| CC(=O)NC(C)(C)C1CC=C(C)/C(=N\O)C1 (configuration not stated) | 4.1% |
| O=C(Nc1cccc(C(=O)N2CCCC2)c1)c1ccccc1 | -0.2% |
| Cc1ccsc1CNn1cnnc1SCc1ccccc1F | 9.3% |
| Cc1ccsc1-c1nc(CSCC(=O)NCCN2CCCC2)c(C)o1 | -72.5% |
| CCOC(=O)n1c(SCC(=O)N(CC)CC)nc2ccccc21 | -1.9% |
| CCOC(=O)N1CCN(S(=O)(=O)c2cc(Br)cc3c2N(C(=O)C2CC2)CC3)CC1 | 3% |
| O=C(NCCCN1CCN(c2ccccc2F)CC1)C1CCC(=O)N1C1CCCCC1 (configuration not stated) | 1.3% |
| CC(C)n1c(NCc2c[nH]c3ccccc23)nc2ccccc21 | -5.6% |
| COc1cc(C(O)c2nc3ccccc3n2C)cc(OC)c1OC (configuration not stated) | 1% |
| O=C(C1CCN(S(=O)(=O)c2cccs2)CC1)N1CCCCCC1 | 6.3% |
| Cc1cccc(N2CCN(S(=O)(=O)c3ccc4c(c3)c(=O)n(C)c(=O)n4C)CC2C)c1 (configuration not stated) | 4.1% |
| CCCn1c(SCC(=O)N2CCc3ccccc32)nnc1-c1ccncc1 | -0.9% |
| CC1C=CCC2C(=O)N(c3cccc(C(=O)N4CCCCCC4)c3)C(=O)C12 (configuration not stated) | 4.6% |
| CC1CCCC(NC(=O)CN2CCN(Cc3ccc(Cl)cc3)C2=O)C1C (configuration not stated) | -0.6% |
| CC1(C)Cc2ccccc2-c2nnc(-c3cccc(O)c3)n21 | -1.1% |
| CCOC(=O)C(CCOc1cccc(CC)c1)C(=O)OCC | 4.3% |
| CC12CCC(C(=O)N3CCN(c4ncccn4)CC3)(c3nc4ccccc4nc31)C2(C)C (configuration not stated) | 0.1% |

| SMILES | inhibition |
| --- | --- |
| CCC(C)(C)NC(=O)C(c1cccn1C)N(Cc1ccc(C)cc1)C(=O)Cn1nnc2ccccc21 (configuration not stated) | 2.1% |
| C=CCNc1nnc(C)c2ccccc12 | 3.5% |
| COC(=O)c1ccc(NC(=O)CSc2nnc(Cc3cccn3C)n2-c2ccc(F)cc2)cc1 | -0.2% |
| O=C(OCc1ccccc1F)c1ccc2c(c1)OCCO2 | -0.1% |
| CCCC(C(=O)N1CCOCC1)N1C(=O)C2C3C=CC(C3)C2C1=O (configuration not stated) | 4.6% |
| Cc1cc(/C=N/n2cnnc2)c(C)n1-c1ccc2ncccc2c1 | -12% |
| CCOC(=O)CSc1nnc(CNC(=O)c2cccs2)n1-c1cc(OC)ccc1OC | -0.5% |
| CCC(=O)Nc1cccc(NC(=O)c2cccnc2)c1 | -1.1% |
| c1nc(COc2nsnc2N2CCOCC2)cs1 | 2.5% |
| Cc1oc(-c2cccc(Cl)c2)[n+]([O-])c1C | -6.2% |
| CN(C(=O)C1CCOC1)c1nnc(-c2cccnc2)s1 (configuration not stated) | -4.2% |
| CCCCNC(=O)c1c[nH]c2ccc(S(=O)(=O)Nc3ccc(OCC)cc3)cc2c1=O | -4.5% |
| COc1ccc(C2=NOC(C(=O)NCc3ccco3)C2)cc1OC (configuration not stated) | 1.2% |
| CC(C)N1C(=O)C2C(C(=O)NC3CCCCC3)C3C=CC2(O3)C1C(=O)NC1CCCC1 (configuration not stated) | -2.8% |
| COc1ccc(CC(=O)c2ccc(O)cc2O)cc1OC | 2% |
| O=C(CN1CCN(c2ncc(C(F)(F)F)cc2Cl)CC1)Nc1ccc2c(c1)OCO2 | 2.7% |
| Cc1ccc(S(=O)(=O)c2c(N)n(C)c3nc4ccccc4nc23)cc1 | -244% |
| CCOC(=O)CSc1nc2c(sc(=S)n2CCc2ccccc2)c(=O)n1Cc1ccco1 | 2.4% |
| Cc1ccccc1C(OCC(O)CN1CCCCC1CCO)c1ccccc1 (configuration not stated) | 1.3% |
| NC(CSC12CC3CC(CC(C3)C1)C2)C(=O)O (configuration not stated) | 2.6% |
| CC(C)(C)c1cc(CN2CCN(CCC#N)CC2)cc(C(C)(C)C)c1O | -0.2% |
| Cn1c(=O)n(CCc2ccccc2)c(=O)c2c1nc1n2CCCN1c1ccccc1 | -0.2% |
| O=C(CC1Oc2ccccc2NC1=O)NCCCN1CCN(Cc2ccccc2)CC1 (configuration not stated) | -2% |
| CCN1C(=O)/C(=C2/Sc3ccccc3N2CCCS(=O)(=O)O)SC1=S | 17.1% (active) |
